PubChem BioAssay AID1159580 (chemical genetic matrix, 2015)
About 2,000 (36%) of roughly 5,500 compounds were called active. Another 18% or so got no clear call; they are omitted. Cut-off read from the data, not from the text of the source: active = normalized growth mostly below about 0.91 (no sharp cut-off); inconclusive = no clear call, values can overlap the other calls; inactive = mostly above about 0.92. The list shows a part of the results.

Assay: chemical genetic growth profiling, strain panel (AID 1159580);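 note: tested at 20 µM; growth read once vehicle control cultures reached saturation at 30 °C; 1 = growth at the plate median or of vehicle wells; lower values mean less growth of the strain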
Conditions: growth OD

Measured: normalized growth

CC12CCC(CC1)C(C)(C)O2
inactive: S. cerevisiae deletion strains, locus YJL187C, strain SWE1 (second series), active compounds read low 1 | S. cerevisiae deletion strains, locus YJL187C, strain SWE1, active compounds read low 0.989 | S. cerevisiae deletion strains, locus YJR043C, strain POL32, active compounds read low 0.989 | S. cerevisiae deletion strains, locus YJR066W, strain TOR1, active compounds read low 0.94 | S. cerevisiae deletion strains, locus YKL009W, strain mrt4, active compounds read low 1.03 | S. cerevisiae deletion strains, locus YKL068W, active compounds read low 1.01 | S. cerevisiae deletion strains, locus YKL085W, strain MDH1 (second series), active compounds read low 1.01 | S. cerevisiae deletion strains, locus YKL085W, strain MDH1, active compounds read low 1.01 | S. cerevisiae deletion strains, locus YKL160W, strain elf1, active compounds read low 1 | S. cerevisiae deletion strains, locus YKR001C, strain vps1, active compounds read low 1.01 | S. cerevisiae deletion strains, locus YKR026C, strain gcn3, active compounds read low 0.977 | S. cerevisiae deletion strains, locus YKR091W, strain srl3, active compounds read low 0.993 | S. cerevisiae deletion strains, locus YLL001W, strain dnm1, active compounds read low 0.985 | S. cerevisiae deletion strains, locus YLL026W, active compounds read low 0.977 | S. cerevisiae deletion strains, locus YLL041C, strain sdh2, active compounds read low 0.974 | S. cerevisiae deletion strains, locus YLR027C, strain aat2, active compounds read low 0.97 | S. cerevisiae deletion strains, locus YLR039C, strain RIC1, active compounds read low 1.01 | S. cerevisiae deletion strains, locus YLR058C, strain SHM2, active compounds read low 1.01 | S. cerevisiae deletion strains, locus YLR102C, strain apc9, active compounds read low 1.01 | S. cerevisiae deletion strains, locus YLR113W, strain HOG1, active compounds read low 0.994 | S. cerevisiae deletion strains, locus YLR221C, strain rsa3, active compounds read low 0.98 | S. cerevisiae deletion strains, locus YLR258W, strain gsy2, active compounds read low 0.976 | S. cerevisiae deletion strains, locus YLR262C, strain YPT6 (second series), active compounds read low 1.03 | S. cerevisiae deletion strains, locus YLR262C, strain YPT6, active compounds read low 1 | S. cerevisiae deletion strains, locus YLR268W, strain sec22, active compounds read low 0.994 | S. cerevisiae deletion strains, locus YLR320W, strain mms22, active compounds read low 0.994 | S. cerevisiae deletion strains, locus YLR330W, strain CHS5, active compounds read low 1.01 | S. cerevisiae deletion strains, locus YLR342W, strain FKS1 (second series), active compounds read low 1.04 | S. cerevisiae deletion strains, locus YLR342W, strain FKS1, active compounds read low 0.974 | S. cerevisiae deletion strains, locus YLR357W, strain rsc2, active compounds read low 0.932 | S. cerevisiae deletion strains, locus YLR370C, strain arc18, active compounds read low 0.972 | S. cerevisiae deletion strains, locus YLR371W, strain rom2, active compounds read low 1.02 | S. cerevisiae deletion strains, locus YLR384C, strain iki3, active compounds read low 0.974 | S. cerevisiae deletion strains, locus YLR418C, strain cdc73, active compounds read low 1.05 | S. cerevisiae deletion strains, locus YML016C, strain PPZ1, active compounds read low 1.01 | S. cerevisiae deletion strains, locus YML032C, strain rad52, active compounds read low 1.02 | S. cerevisiae deletion strains, locus YML120C, strain ndi1, active compounds read low 0.988 | S. cerevisiae deletion strains, locus YML124C, strain tub3, active compounds read low 1.02 | S. cerevisiae deletion strains, locus YMR058W, strain fet3, active compounds read low 0.98 | S. cerevisiae deletion strains, locus YMR078C, strain ctf18, active compounds read low 1.01 | S. cerevisiae deletion strains, locus YMR125W, strain sto1, active compounds read low 0.977 | S. cerevisiae deletion strains, locus YMR129W, active compounds read low 0.992 | S. cerevisiae deletion strains, locus YMR205C, strain PFK2, active compounds read low 0.99 | S. cerevisiae deletion strains, locus YMR223W, strain ubp8, active compounds read low 1.03 | S. cerevisiae deletion strains, locus YMR231W, strain pep5, active compounds read low 0.957 | S. cerevisiae deletion strains, locus YMR307W, strain GAS1, active compounds read low 0.998 | S. cerevisiae deletion strains, locus YNL067W, strain RPL9B, active compounds read low 1 | S. cerevisiae deletion strains, locus YNL071W, strain lat1, active compounds read low 0.984 | S. cerevisiae deletion strains, locus YNL183C, strain NPR1, active compounds read low 0.907 | S. cerevisiae deletion strains, locus YNL209W, strain ssb2, active compounds read low 0.98 | S. cerevisiae deletion strains, locus YNL233W, strain BNI4, active compounds read low 1.01 | S. cerevisiae deletion strains, locus YNL248C, strain rpa49, active compounds read low 0.978 | S. cerevisiae deletion strains, locus YNL250W, strain rad50, active compounds read low 0.99 | S. cerevisiae deletion strains, locus YNL271C, strain bni1, active compounds read low 1.01 | S. cerevisiae deletion strains, locus YNL298W, strain CLA4, active compounds read low 1.02 | S. cerevisiae deletion strains, locus YNL307C, strain MCK1, active compounds read low 1.01 | S. cerevisiae deletion strains, locus YNL322C, strain KRE1 (second series), active compounds read low 0.967 | S. cerevisiae deletion strains, locus YNR049C, strain mso1, active compounds read low 0.983 | S. cerevisiae deletion strains, locus YNR052C, strain pop2, active compounds read low 1.01 | S. cerevisiae deletion strains, locus YOL012C, strain htz1 0.871 | S. cerevisiae deletion strains, locus YOL147C, strain pex11, active compounds read low 1.01 | S. cerevisiae deletion strains, locus YOR001W, strain rrp6, active compounds read low 0.98 | S. cerevisiae deletion strains, locus YOR061W, strain CKA2, active compounds read low 1.01 | S. cerevisiae deletion strains, locus YOR069W, strain VPS5, active compounds read low 1 | S. cerevisiae deletion strains, locus YOR070C, strain gyp1, active compounds read low 0.971 | S. cerevisiae deletion strains, locus YOR080W, strain dia2, active compounds read low 0.975 | S. cerevisiae deletion strains, locus YOR083W, strain WHI5, active compounds read low 0.992 | S. cerevisiae deletion strains, locus YOR106W, strain vam3, active compounds read low 0.954 | S. cerevisiae deletion strains, locus YOR136W, strain idh2, active compounds read low 1 | S. cerevisiae deletion strains, locus YOR144C, strain elg1, active compounds read low 1.01 | S. cerevisiae deletion strains, locus YOR184W, strain ser1, active compounds read low 1 | S. cerevisiae deletion strains, locus YOR231W, strain MKK1, active compounds read low 1.01 | S. cerevisiae deletion strains, locus YOR265W, strain rbl2, active compounds read low 0.999 | S. cerevisiae deletion strains, locus YOR270C, strain vph1, active compounds read low 1.02 | S. cerevisiae deletion strains, locus YOR290C, strain snf2, active compounds read low 0.979 | S. cerevisiae deletion strains, locus YOR316C, strain cot1, active compounds read low 1.02 | S. cerevisiae deletion strains, locus YPL051W, strain arl3, active compounds read low 0.973 | S. cerevisiae deletion strains, locus YPL055C, strain LGE1, active compounds read low 1.02 | S. cerevisiae deletion strains, locus YPL078C, strain atp4, active compounds read low 0.995 | S. cerevisiae deletion strains, locus YPL106C, strain sse1, active compounds read low 0.978 | S. cerevisiae deletion strains, locus YPL240C, strain hsp82, active compounds read low 0.968 | S. cerevisiae deletion strains, locus YPL256C, strain CLN2, active compounds read low 0.977 | S. cerevisiae deletion strains, locus YPR119W, strain clb2, active compounds read low 1.02 | S. cerevisiae deletion strains, locus YPR141C, strain kar3, active compounds read low 1.03 | S. cerevisiae deletion strains, locus YPR163C, strain tif3, active compounds read low 1.02 | S. cerevisiae deletion strains, locus YPR167C, strain met16, active compounds read low 1.02 | S. cerevisiae deletion strains, strain wtn01, active compounds read low 1.03 | S. cerevisiae strains, strain wild type, active compounds read low 1.01
